The list is not random: actives were taken first. Their share in the collection is about 2.2%.
TRPM1 prom inh: inhibitors of MITF-dependent TRPM1 promoter reporter, primary screen, cell-based, SK-MEL-5, single point, luciferase; AID 488899, 2010; 330,000 compounds, 0.83% hits; SK-MEL-5 TRPM1 promoter luciferase, 24 h; inhibition, % at 12.5 µM;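 active = mean inhibition across replicates of 60% or more, whatever share of single replicates reaches that level; inconclusive = some that reach 60%, reason not given; inactive = mean inhibition across replicates below 60%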
LMP1 NFkB inh: EBV LMP1-driven NF-kappaB luciferase reporter inhibitors, primary screen, cell-based, luminescence, single point. inhibition, % at 12.5 µM. 350,000 compounds, 0.69% hits. LMP1-induced NF-kappaB luciferase reporter cells; in the data active = inhibition above about 41%; inconclusive = no clear call, values can overlap the other calls
EWS-Fli inh: EWS/Fli-driven NR0B1 reporter inhibitors, primary screen, A673 cells, NR0B1 luciferase, luminescence, MLPCN library. 350,000 compounds, 0.67% hits. inhibition, % at 12.6 µM. viability-normalised. AID 651661, 2012;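 active = mean inhibition of at least 50% after viability correction, with every replicate also passing that limit; inconclusive = mean reaches 50% but only one of two replicates passes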;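 note: firefly luciferase signal divided by Alamar Blue viability fluorescence both relative to DMSO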
LGR2 antag: inhibitors of bursicon-induced LGR2 CRE-luciferase signal, primary screen, cell-based, HEK293, CRE-luciferase reporter, bursicon stimulation. inhibition, % at 9.99 µM. bursicon-stimulated, 4 h. 380,000 compounds, 0.35% hits;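 active = drop in luminescence signal, shown as inhibition above about 50% in the replicate tests, limit read from the data, passing the limit was not always enough; inconclusive = probably only some replicates passing the limit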;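 note: agonist challenge used bursicon conditioned medium at about half maximal strength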
Shn3 3UTR inh: reduction of Shn3 3'UTR firefly luciferase signal, primary screen, Schnurri-3 inhibitor project, cell-based, Clone20 osteoblasts, set 2 | 360,000 compounds, 0.52% hits | Clone20 osteoblast Shn3 3'UTR firefly luciferase, 24 h | inhibition, % at 12.5 µM | AID 588674, 2011;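 active = mean inhibition of at least 75% with every replicate also reaching 75%; inconclusive = mean inhibition at least 75% but some replicate below; inactive = mean inhibition below 75%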
PAX8 reporter: inhibitors of PAX8-driven TPO luciferase reporter, primary screen, RMG-I cells, single concentration | SteadyGlo, 24 h | inhibition, % at 12.6 µM | 360,000 compounds, 1.2% hits | AID 652154, 2013;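 active = mean replicate inhibition at least 60% with every replicate also reaching 60%; inconclusive = only one of the two criteria is met; inactive = mean below 60% and not all replicates reaching 60%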;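 note: luciferase light reporting Pax8 driven TPO promoter activity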
Hits are given with their value; – = inactive; ? = inconclusive; · = not tested or not shown; ! = not confirmed by another sample.

SMILES | TRPM1 prom inh | LMP1 NFkB inh | EWS-Fli inh | LGR2 antag | Shn3 3UTR inh | PAX8 reporter
O=C(CNC(=S)N(Cc1ccc(F)cc1)C1CCCCC1)NCC1CCCO1 (stereo unspecified) | – | – | – | – | – | –
CCN(CC)c1c([N+](=O)[O-])c(=O)n(C)c2ccccc12 | – | – | – | · | – | –
COc1ccc(S(=O)(=O)Nc2ccc3c(c2)C(=O)N([C@H](C)CO)C[C@H](C)[C@H](CN(C)Cc2ccc(C(F)(F)F)cc2)OCCCC[C@H](C)O3)cc1 | · | · | – | – | · | 108
COc1ccc2nc(NC(=O)c3ccccc3C(=O)O)sc2c1 | – | – | – | – | – | –
OCCN1CCN(CC/C=C2/c3ccccc3Sc3ccc(Cl)cc32)CC1 | – | 80 | – | · | – | –
C[C@@H]1CN([C@H](C)CO)S(=O)(=O)c2ccc(-c3cccnc3)cc2O[C@@H]1CN(C)C(=O)C1CCC1 | · | · | – | – | · | ·
COCCNC(=O)C[C@H]1CC[C@@H]2[C@@H](COc3ccc(NC(=O)Cc4ccccc4)cc3C(=O)N2C)O1 | · | · | – | – | · | –
C[C@H]1CCCCO[C@H](CN(C)C(=O)Nc2ccc(F)cc2)[C@@H](C)CN([C@@H](C)CO)C(=O)c2cc(NS(=O)(=O)c3ccc(Cl)cc3)ccc2O1 | · | · | – | – | · | –
N#Cc1c(Oc2ccc3ccccc3c2)sc(C(=O)c2ccccc2)c1N | – | 58 | · | · | – | ·
CC(=O)Nc1ccc(S(=O)(=O)N2CCCC2)cc1 | – | 71.2 | – | – | – | –
O=C(NCCCCCCNC(=O)OCc1ccccc1)OCc1ccccc1 | – | – | – | – | – | –
Clc1ccc2nnc(Cl)n2n1 | – | – | – | – | – | –
C[C@@H]1CN([C@@H](C)CO)C(=O)c2c(c3ccccc3n2C)-c2ccccc2CO[C@@H]1CN(C)S(=O)(=O)c1ccsc1 | · | · | – | – | · | –
O=C(C[C@@H]1CC[C@@H]2[C@H](COC[C@@H](O)CN2C(=O)Nc2ccc(Cl)cc2)O1)NCCc1ccncc1 | · | · | – | – | · | –
CC=Cc1ccc2n(c1=O)C[C@@H]1[C@@H](CO)[C@H](C(=O)NCC(F)(F)F)[C@H]2N1C(=O)C1CCCC1 (mixture of isomers) | · | · | · | – | · | –
Cc1cc(Sc2nnc(/N=C/N(C)C)s2)c2ccccc2n1 | – | 69.8 | – | 55.0 | – | 85.4
O=C(Nc1ccc2c(c1)OCCO2)c1ccc(Cl)cc1Cl | – | – | – | 51.9 | – | –
CCNC(=O)COc1cccc2ccccc12 | – | – | · | · | – | ·
COc1ccc(-c2cc(C(=O)Nc3cccc(S(=O)(=O)NCc4ccco4)c3)c3ccccc3n2)cc1OC | – | – | – | – | – | 70
COc1cc2c3nnc(-c4ccc(F)cc4)c-3cn(Cc3ccccc3)c2cc1OC | · | – | – | – | – | 69
CCOC(=O)Cn1cc(/C=C/[N+](=O)[O-])c2ccccc21 | – | – | – | – | – | –
COc1ccc2c3c(n(C)c2c1)[C@@H](CO)N(CC1CCCC1)CC31CCN(C(C)=O)CC1 | · | · | – | – | · | –
Cc1cc(C)nc(S/C=C/C(=O)c2ccccc2F)n1 | 87.4 | – | – | · | – | –
C[C@@H]1CCCCO[C@@H](CN(C)C(=O)Nc2ccccc2)[C@H](C)CN([C@H](C)CO)C(=O)c2cc(NC(=O)Nc3ccc(C(F)(F)F)cc3)ccc2O1 | · | · | – | – | · | 86
C[C@@H](NC(=O)Cn1cnc2c(OCc3ccccc3)ncnc21)c1cccc2ccccc12 | – | – | – | – | – | –
SMILES | TRPM1 prom inh | LMP1 NFkB inh | EWS-Fli inh | LGR2 antag | Shn3 3UTR inh | PAX8 reporter
O=C1C(Cl)=C(N2CCN(c3ccccc3[N+](=O)[O-])CC2)C(=O)c2ccccc21 | – | – | ? | – | 96 | –
CN1/C(=C/c2cccc[n+]2CCO)Sc2ccccc21 | – | – | – | – | – | –
NC1=C(Br)C(=O)c2ccccc2C1=O | 71 | – | – | · | – | –
C[C@@H]1CN([C@@H](C)CO)C(=O)Cc2cc(NS(=O)(=O)c3ccc(Cl)cc3)ccc2O[C@H]1CN(C)Cc1ccc(-c2ccccc2)cc1 | · | · | – | – | · | 69
O=C(Nc1nc2c(s1)COc1ccccc1-2)c1cccs1 | · | – | – | – | – | –
O=C(C[C@H]1C[C@@H]2c3cc(NC(=O)Nc4ccc(C(F)(F)F)cc4)ccc3O[C@@H]2[C@H](CO)O1)NCCc1ccccc1 | · | · | – | – | · | –
Cc1cc(/C=C2\Cc3ccccc3C2=O)c(C)n1-c1ccccc1 | – | 44 | – | – | – | –
COc1ccc(N2C(=O)CN=C2Nc2nc(C)cc(C)n2)cc1 | – | – | · | · | – | 76
C[C@H](CO)N1C[C@H](C)[C@H](CN(C)C(=O)Nc2ccc(F)cc2)OCCCC[C@H](C)Oc2ccc(NS(=O)(=O)c3ccc(Cl)cc3)cc2C1=O | · | · | – | – | · | 61
Cn1c(=O)[nH]c(=O)c2c1nc(CN1CCOCC1)n2CCc1ccccc1 | – | – | · | · | – | ·
CCOC(=O)c1c(NC(=S)N2CCOCC2)sc2c1CCN(C(=O)OCC)C2 | · | · | – | 63 | – | –
CCOc1ccc(-c2cn3ccccc3n2)cc1 | – | – | – | 74 | – | –
C[C@H](CO)N1C[C@H](C)[C@@H](CN(C)C(=O)C2CC2)Oc2ncc(C#Cc3ccccc3F)cc2C1=O | · | · | – | – | · | ·
C[C@@H]1CN([C@H](C)CO)C(=O)c2cccc(NC(=O)Nc3ccc(C(F)(F)F)cc3)c2O[C@@H]1CN(C)S(=O)(=O)c1ccccc1 | · | · | – | – | · | –
O=C(Nc1ccccc1F)c1ccc([N+](=O)[O-])s1 | – | – | – | – | – | –
Cc1noc(C)c1NC(=O)N(C)C[C@@H]1Oc2ccc(NC(=O)NC(C)C)cc2CC(=O)N([C@@H](C)CO)C[C@@H]1C | · | · | – | · | · | –
C=CCC(Nc1ccccc1)C12C=CC(O1)C(C(=O)OC)=C2C(=O)OC (stereo unspecified) | 80 | – | · | – | – | ·
Cc1ccc(/C=C/C(=O)NC2=NCCS2)cc1 | – | – | – | 72 | – | –
C[C@H](CO)N1C[C@H](C)[C@@H](CN(C)C(=O)Cc2ccccc2)OCc2ccccc2-c2c(n(C)c3ccccc23)C1=O | · | · | – | – | · | 66
COc1ccccc1S(=O)(=O)N(C)C[C@H]1Oc2cc(C#CCC3CCCC3)ccc2S(=O)(=O)N([C@H](C)CO)C[C@H]1C | · | – | – | – | – | 84!
C[C@@H]1CCCCO[C@@H](CN(C)C(=O)Nc2ccc(F)cc2)[C@H](C)CN([C@H](C)CO)C(=O)c2cc(NC(=O)NC3CCCCC3)ccc2O1 | · | · | – | – | · | –
C[C@@H]1CN([C@H](C)CO)C(=O)c2cccc(NS(C)(=O)=O)c2O[C@@H]1CN(C)S(=O)(=O)c1ccc(F)cc1 | · | · | – | – | · | ·
Cn1nnnc1Sc1ncnc2scc(-c3cccc4c3sc3ccccc34)c12 | – | – | – | – | – | 88
CCCNC(=O)N1C[C@@H](C)[C@@H](OC)CN(C)C(=O)c2cc(NS(C)(=O)=O)ccc2OC[C@H]1C | · | · | – | – | · | –
c1ccc(CNc2nc(NCCc3ccncc3)c3sccc3n2)cc1 | · | · | – | – | – | 70

Bioassay records deposited in PubChem BioAssay by Broad Institute.
